# Laboratory results as given in PubChem BioAssay (NCI).
# Compounds without any hit were thinned out: in the full panel of roughly 83,000, 20% have a hit.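 Treatment: one concentration, 48 hours, 96-well format. Scoring: percent growth, with anything below 10 considered active.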 Values without a mark were called inactive. Calls of active or inactive are those of the source.
# Tests used:
# Assay in all cases: NCI-60 one-dose screen, 48 h (100 = growth as untreated, 0 = no growth, -100 = all killed)
# Details in all cases: 10 µM unless noted
# NCI-H23 lung = tested on: NCI-H23 lung
# NCI-H226 lung = tested on: NCI-H226 lung
# NCI-H322M lung = tested on: NCI-H322M lung
# HOP-62 NSCLC = tested on: HOP-62 NSCLC
# NCI-H460 lung = tested on: NCI-H460 lung
# HOP-92 NSCLC = tested on: HOP-92 NSCLC
# NCI-H522 lung = tested on: NCI-H522 lung
# A549/ATCC NSCLC = tested on: A549/ATCC NSCLC
# 786-0 renal = tested on: 786-0 renal
# COLO 205 colon = tested on: COLO 205 colon
SMILES,growth (NCI-H23 lung),growth (NCI-H226 lung),growth (NCI-H322M lung),growth (HOP-62 NSCLC),growth (NCI-H460 lung),growth (HOP-92 NSCLC),growth (NCI-H522 lung),growth (A549/ATCC NSCLC),growth (786-0 renal),growth (COLO 205 colon)
COc1cc(-c2cncn2-c2ccc(-c3nc4ccc(F)cc4s3)cc2)ccc1F,71%,85.2%,103%,102%,35.4%,94.3%,55.9%,69.1%,90.8%,82.7%
C/C(=N\O)c1ccc(Cl)cc1,110%,106%,123%,95.7%,112%,65.3%,105%,97.9%,107%,108%
C1CN(SSN2CCOCC2)CCO1,3.63% [100 µM] (active),26.5% [100 µM],59.3% [100 µM],91.9% [100 µM],10.8% [100 µM],-0.94% [100 µM] (active),-53.1% [100 µM] (active),35.7% [100 µM],-93% [100 µM] (active),-70% [100 µM] (active)
COc1ccc(\C=N/N=C(N)/C(N)=N\N=C/c2ccc(OC)cc2)cc1,95.6%,96.1%,123%,97.8%,108%,92.5%,87.5%,113%,123%,107%
C=CCc1c(O)c(C(=O)/C=C/c2ccccc2)c(OC)c2ccoc12,53.4%,21.9%,61.9%,88%,16.8%,47.3%,37.9%,44.7%,71.3%,59.5%
CC(C)C1=NOC(=O)C1=Cc1cn(-c2ccccc2)nc1-c1ccc(F)cc1,95.6%,93.7%,94.9%,90.1%,76.8%,89.8%,66.5%,81.4%,77.4%,94.4%
NC(=O)c1cc(I)ccc1NC(=O)/C=C/c1ccccc1,9.27% (active),56.8%,33.8%,-35.5% (active),1.75% (active),0.535% (active),-18.7% (active),33.7%,26%,15.3%
c1ccc([P+](c2ccccc2)(c2ccccc2)c2ccc3c4ccc([P+](c5ccccc5)(c5ccccc5)c5ccccc5)c5cccc(c6cccc2c63)c54)cc1,8.37% (active),15.7%,17.8%,14.1%,4.26% (active),9.54% (active),6.86% (active),11%,40.7%,1.4% (active)
COc1cc2nc3cc([N+](=O)[O-])ccc3c(NCCNCC(C)O)c2cc1OC (stereo not given),-27.8% (active),-11.1% (active),-11.9% (active),-19.2% (active),-40.2% (active),-42.1% (active),-26.6% (active),-26.8% (active),-3.6% (active),-76.6% (active)
c1ccc(-c2oc(-c3ccccc3)c(CN3CCCCC3)c2CN2CCCCC2)cc1,26%,47.5%,52.9%,54.2%,24.8%,4.02% (active),2.64% (active),56.2%,38.7%,6.83% (active)
COc1cc(/C=C2/C=C(c3ccccc3)N(CCc3ccc(S(N)(=O)=O)cc3)C2=O)cc(OC)c1OC,103%,94.6%,100%,94%,105%,41.9%,81.3%,86.4%,85.5%,108%
CCCCCCCCCCCCCCCCOCCCOP(=O)(O)C1CCCN(O)C1=O (stereo not given),18.5%,-21.9% (active),28.6%,11.9%,-9.19% (active),39.3%,26.2%,17.8%,-10.4% (active),4.27% (active)
CCCCC1=C(P(=O)(O)O)N[C@H](C(=O)O)CS1,97.5%,95.5%,73.8%,89.4%,107%,89.5%,83.2%,92%,95.1%,108%
COc1ccc(/C=N/C2=C(C#N)C(c3ccccc3)c3ccc4ccccc4c3O2)cc1 (stereo not given),29.9%,51.5%,43.7%,22%,8.64% (active),41.4%,-7.09% (active),16.8%,24.4%,-26.3% (active)
